High-throughput results: PubChem BioAssay, National Center for Advancing Translational Sciences (NCATS)
In the library only some 3.7% were active in any assay of this set; here they are far more common.
VDR inhibitor: vitamin D3 receptor (human) inhibition; P11473; VDR-SRC2-3 peptide fluorescence polarization, 2 h; Potency, µM, inactives show max response, negative = inhibition, hits mostly inhibitors; 400,000 tested, 0.93% active; note: potency is the fitted concentration of half-maximal effect; % is set by controls: 0 for no effect and ±100 for the full control effect
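Reagent solutions, kept cold and dark, are dispensed first; compounds are then pinned in at 23 nl, plates briefly spun, and incubated 2 h at ambient temperature. Inhibition of VDR–SRC2-3 peptide binding is read by fluorescence polarization.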
TCR act: activates T cell receptor signaling; primary human leukocytes, anti-CD3, IL-2 HTRF, 48 h; Potency, µM (top dose mostly 9.22 µM), for inactives: at the top dose activation of IL-2 secretion, actives largely listed as activators; 330,000 tested, under 10 active; note: % of control where 0% means no effect
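Primary human leukocytes incubated 48 hr with anti-CD3 beads plus compound, without co-stimulation. Secreted IL-2 measured by HTRF (europium cryptate/d2 anti-IL-2 pair, 320 nm excitation, 665 nm emission).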
WRN helicase inh: blocks human WRN helicase; Q14191; WRN helicase unwinding, fluorescent forked duplex, kinetic; Potency, µM (doses to about 114 µM), without a hit: top-dose activity change, negative = inhibition, hits mostly inhibitors; 360,000 tested, 0.46% active; AID 651768; note: potency is the fitted concentration of half-maximal effect; % is set by controls: 0 for no effect and ±100 for the full control effect; nearly all actives have a fitted effect of over 55% in size
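WRN at 20 nM final was preincubated with compound for 15 min at room temperature; reaction started with 100 nM forked duplex oligonucleotide carrying fluorophore and quencher plus 2 mM ATP (final). Unwinding followed kinetically by red fluorescence (ex 525/em 598 nm).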
FEN1 inh: inhibitors of human flap endonuclease 1; P39748; Recombinant FEN1 flap cleavage, fluorescence, 15 min; Potency, µM (top dose mostly 114 µM), without a hit: at the highest dose activity change, negative = inhibition, usual class: inhibitors; 390,000 tested, 0.35% active; AID 588795; note: potency is the fitted concentration of half-maximal effect; % is set by controls: 0 for no effect and ±100 for the full control effect; nearly all actives have a fitted effect of over 65% in size
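Recombinant FEN1 (10 nM) was preincubated with pin-transferred compounds for 15 min at room temperature, then flap DNA substrate (50 nM final) was added. Plates were read at 0 and 15 min, and normalized concentration–response data were fitted to a four-parameter Hill equation.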
PLK1 PBD block: inhibitors of human PLK1 polo-box domain binding; P53350; Plk1 PBD binding of FITC phosphopeptide, fluorescence polarization; Potency, µM, inactives show max response, negative = inhibition, usual class: inhibitors; 360,000 tested, 2.8% active; note: potency is the fitted concentration of half-maximal effect; series mostly up to about 57 µM; % is set by controls: 0 for no effect and ±100 for the full control effect; nearly all actives have a fitted effect of over 65% in size
PI5P4K alpha inh: blocks human PI5P4K alpha kinase activity; P48426; PI5P4Kalpha enzyme, ADP-Glo luminescence, 60 min; active compounds read low; max response, %; 330,000 tested, 1.2% active; AID 652105; active = max response of -50% or lower; inconclusive = between -30% and -50%; inactive = -30% or higher; note: value at the top dose of about 77 µM; % is set by controls: 0 for no effect and ±100 for the full control effect
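Reactions run in 0.038 M HEPES pH 7.4, 0.28 mM EGTA, 0.1% CHAPS and 5% DMSO, with PI5P4Kalpha, substrate, compound and 5 microM ATP final, one hour at room temperature. Readout is ADP-Glo luminescence.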
* marks the source's active call; other numbers are inactive results; ? = inconclusive; . = no result given; [ ] = remark or other dose. Unless noted, calls come from the whole dose curve; as a rule, active = well fitted curve in the direction sought with a large enough effect; inconclusive = small, poorly fitted or top-dose-only effect, or another doubt; inactive = no such curve, though single readings can be large; an effect the other way counts as inactive or inconclusive.

SMILES | VDR inhibitor | TCR act | WRN helicase inh | FEN1 inh | PLK1 PBD block | PI5P4K alpha inh
COCc1[nH]nc2c1C(c1ccsc1)C(C#N)=C(N)O2 (configuration not stated) | -4% | . | -4% | -14% | 27µM* | ?
COc1ccc(S(=O)(=O)Oc2c(OC)cc(C(=S)N3CCOCC3)cc2OC)cc1 | ? | -2% | -2% | -4% | 27µM* | -5
CCc1ccc(CNc2ccc(O)cc2)cc1 | 22µM* | 3% | 45µM* | -4% | 30µM* | -54*
CC1=C(C#N)C(c2ccc(O)cc2)C2=C(CC(C)(C)CC2=O)N1 (configuration not stated) | 1% | -2%[46.1 µM] | 0% | 10% | 1% | 2
CC(=O)c1ccc(-c2cnc3c(NC=O)cc(-c4cnn(C)c4)cn23)cc1 | . | . | 1%[57.1 µM] | . | -21% | -57*
O=C(O)CCCCCn1c(SCC(=O)Nc2ccc(F)cc2)nc2ccsc2c1=O | 19% | -1% | -15% | -15% | -2% | -5
CCc1ccc(-n2c(N3CCN(c4cccc(C)c4C)CC3)nc3ccccc3c2=O)cc1 | -13% | . | . | -4% | . | .
COc1cc(/C=N/Nc2nc(Nc3ccc(C)cc3)nc(-n3nc(C)cc3C)n2)cc(OC)c1OC | -14% | 2% | -31% | -16% | -5% | .
CC(C)c1nnc(SCC(=O)N2CCc3ccccc32)n1N | 79µM* | 0% | -11% | 1% | ? | 0
Cc1cccc(NC(=O)c2nc(S(C)(=O)=O)ncc2Cl)c1 | ? | . | . | -24% | . | .
O=C(Nc1ccc2c(c1)OCCO2)C(c1ccnc2ccccc12)n1c(=O)c(-c2ccco2)nc2ccccc21 (configuration not stated) | . | . | -4% | . | -16% | ?
CCc1cccc(NC(=O)c2cc(S(=O)(=O)N3CCCCCC3)cn2C)c1 | 12% | . | . | -1% | . | .
Cc1nnc(NC(=O)CSc2nnc(-c3ccoc3C)n2CC(C)C)s1 | ? | 3% | 12% | -3% | 27µM* | -17
O=C(CS(=O)c1ccc(C(F)(F)F)cc1[N+](=O)[O-])Oc1ccccc1 (configuration not stated) | 0% | -5% | -26% | -15% | 27µM* | 7
CC(OCCN1CCCC1)(c1ccc(F)cc1)c1ccc(F)cc1 | ? | -1%[46.1 µM] | 6% | 4% | 30µM* | -5
COc1cc(NC(=O)C/C(C)=N/NC(=O)C(=O)NCCO)c(OC)cc1Cl | -30% | -2% | -33% | -2% | 27µM* | 9
CC[N+](C)(C)c1ccc(/C=C/c2ccnc3ccccc23)cc1 | . | . | . | 40µM* | . | .
COc1cc(/C=C/C(=O)Nc2cc(S(=O)(=O)N3CCOCC3)ccc2N2CCCC2)cc(OC)c1OC | ? | 1% | -6%[57.1 µM] | 1% | 6.7µM* | -17
COc1cccc(-n2nnnc2SCC(=O)Nc2ccc(C(C)=O)cc2)c1 | ? | -8%[46.1 µM] | 6% | 12% | 24µM* | -9
CC1=Nc2ccccc2/C1=C\c1sc(Nc2ccc(C)cc2)nc1O | -21% | -8%[46.1 µM] | -4% | -18% | 6% | -66*
COc1cccc(-n2nc(C#N)c(Cl)cc2=O)c1 | 32µM* | 6% | ? | 14% | ? | 0
O=C(c1cnccn1)N1CCC[C@@]2(CCN(c3cccc(-c4ccccc4)c3)C2)C1 | 28µM* | . | . | . | . | .
CCCCCCc1cc2cc(C(=O)NC)c(=N)oc2cc1O | -2% | 0% | -28% | 1% | 3.4µM* | -9
Cc1sc(NC(=O)C2CCCCC2C(=O)O)c(C(N)=O)c1-c1ccc(C(C)(C)C)cc1 (configuration not stated) | ? | 13% | -10% | 2% | 21µM* | 1
COc1ccc(NC(=O)CSc2nnnn2-c2ccccc2F)cc1 | -5% | 2% | -12% | -9% | -17% | 2
SMILES | VDR inhibitor | TCR act | WRN helicase inh | FEN1 inh | PLK1 PBD block | PI5P4K alpha inh
CCOc1ccccc1CNC(=O)Cn1nc(C)c2nn(-c3ccc(Cl)cc3)c(C)c2c1=O | 7% | . | . | 15% | . | .
Cc1cccc(NC(=O)C(Cc2ccccc2)N2Cc3ccccc3C2=O)c1C (configuration not stated) | 16% | . | . | 4% | . | .
CC(=O)NC(=S)Nc1sc2c(c1C#N)CCCCC2 | -12% | -2%[46.1 µM] | 3% | -1% | 11µM* | 1
COc1ccc(CNC(=O)Cn2nc(C)c3nn(-c4ccc(Cl)cc4)c(C)c3c2=O)cc1 | 3% | . | . | -10% | . | .
CC(=O)c1ccc(N=Nc2ccc(C)cc2)cc1 | -10% | -2% | -1% | 13% | -6% | 11
COc1ccc(NC(=O)c2cc(-c3ccco3)nc3ccccc23)cc1 | 10% | -3% | -22% | 13% | -9% | ?
CC(=O)n1cc(N(C(=O)CCl)c2ccc(Cl)cc2)c2ccccc21 | 50µM* | -5% | -13% | 0% | -12% | -3
O=C(NCCc1ccc(Cl)cc1)c1ccc2c(c1)N(Cc1ccccc1)C(=O)CS2 | -6% | . | . | -12% | . | .
Cc1cccc(NC(=O)C2CCN(c3ncnc4c3nc3n4CCCCC3)CC2)n1 | -24% | 8% | -2% | -12% | 27µM* | 0
Cc1cccc(OCC(=O)Nc2cccc(C(=O)NCC(C)C)c2)c1 | -19% | -3%[46.1 µM] | 10% | -3% | -6% | 6
Cc1c(/C=C/c2ccnc3ccccc23)ccc(N(C)C)c1C | . | . | . | -13% | . | .
COc1ccccc1NS(=O)(=O)c1ccc(N/N=C(\C)C(C)C)c([N+](=O)[O-])c1 | -2% | 1%[46.1 µM] | -12% | -2% | -2% | 6
CC(=O)C1=C(O)C(=O)N(Cc2cccnc2)C1c1ccccc1 (configuration not stated) | 2% | -2%[46.1 µM] | -3% | -4% | 1% | .
O=c1c(OC2OC(CO)C(O)C(O)C2O)c(-c2ccc(O)c(O)c2)oc2cc(O)cc(O)c12 (configuration not stated) | 9% | -2% | -4%[11.6 µM] | ? | 3% | -4
Cc1ncoc1C(=O)Nc1ncc([N+](=O)[O-])s1 | 89µM* | -1% | ? | -7% | ? | ?
CCOc1ccc(-c2cc(N)n(S(=O)(=O)c3ccc(OC)cc3)n2)cc1 | 2% | -4% | -5% | -4% | 6% | 2
OC(C[n+]1cccc(Br)c1)c1ccccc1 (configuration not stated) | . | . | . | 17% | . | .
O=C(NC(Sc1ccc(Cl)cc1)C(=O)O)c1ccccc1 (configuration not stated) | . | . | -5% | . | 13µM* | 9
CC1=C(/C=C/C(C)=C/C=C/C(C)=C/C=C/C=C(C)/C=C/C=C(C)/C=C/C(=O)[C@]2(C)CC(O)CC2(C)C)C(C)(C)CC(O)C1 (some centres not stated) | 2% | . | . | . | . | .
O=C(Nc1ccccc1O)c1ccc([N+](=O)[O-])cc1 | -8% | -2% | 5% | 3% | -2% | 0
Cc1ccc(NC(=O)/C(C#N)=C(\N)C(Cl)(Cl)Cl)nc1 | ? | -23% | 32% | 16% | 24µM* | -17
O=C(NCc1ccccc1)c1nn(-c2ccccc2)nc1CO | 11% | . | . | -4% | . | .
CSc1nc(-c2ccco2)cc(C(F)(F)F)c1C#N | -25% | 4%[46.1 µM] | -1% | -2% | 17µM* | 5
COc1ccc(OC)c(CNC(=O)c2cc3c(-c4ccc(OC)c(OC)c4)nn(C)c3s2)c1 | -13% | . | . | -14% | . | .
